Reference: PubChem BioAssay (NCATS)
Results filed as inconclusive are left out. Entries that show only a call come without a potency. Activity calls are given as the source filed them. The call rests on the fitted dose curve; in most records, active means well fitted curve in the direction sought with a large enough effect; inconclusive means small, poorly fitted or top-dose-only effect, or another doubt; inactive means no such curve, though single readings can be large; an effect the other way counts as inactive or inconclusive.

Experiments:
[1] = qHTS of pediatric cancer cell lines to identify multiple opportunities for drug repurposing: Primary screen for SJ-GBM2 cells (AID 1347091); further: potency means the concentration at half of the fitted maximal effect
Summary of the method: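 Cell viability, CellTiter-Glo luminescence; 500-1,000 cells/well, 8- or 11-point titration, 48 h compound exposure at 37 degrees C, 5% CO2. Controls: DMSO neutral, bortezomib 2.3 µM final as positive.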

[2] = qHTS of pediatric cancer cell lines to identify multiple opportunities for drug repurposing: Primary screen for A673 cells (AID 1347092); further: nearly all actives have a fitted effect of over 45% in size; further: potency means the concentration at half of the fitted maximal effect
Summary of the method: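 A673 cells (500-1,000 cells/well) were treated 48 hours at 37 degrees C with compounds at 11-point (0.78 nM to 46 µM) or 8-point (0.59 nM to 46 µM) dilutions. Viability read by CellTiter-Glo luminescence; concentration-response curves fitted.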

[3] = qHTS of pediatric cancer cell lines to identify multiple opportunities for drug repurposing: Primary screen for SK-N-MC cells (AID 1347093); further: potency means the concentration at half of the fitted maximal effect
Summary of the method: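 Metabolically active cells were quantified by ATP-dependent luminescence (CellTiter-Glo, 15 min at room temperature) following 48 h treatment. Cells had been plated at 500-1,000 per well and settled for 5 h beforehand.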

[4] = qHTS of pediatric cancer cell lines to identify multiple opportunities for drug repurposing: Primary screen for BT-37 cells (AID 1347094); further: potency means the concentration at half of the fitted maximal effect
Summary of the method: (§1)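 Following a 5-hour attachment period, cells at 500-1,000/well received compounds and were cultured for 48 hours. CellTiter-Glo was added and luminescence read to estimate viable, metabolically active cells.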

[5] = qHTS of pediatric cancer cell lines to identify multiple opportunities for drug repurposing: Primary screen for NB-EBc1 cells (AID 1347095); further: potency means the concentration at half of the fitted maximal effect
Summary of the method: as §1

[6] = qHTS of pediatric cancer cell lines to identify multiple opportunities for drug repurposing: Primary screen for U-2 OS cells (AID 1347096); further: nearly all actives have a fitted effect of over 50% in size
Summary of the method: (§2)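 Cells (500-1,000/well) rested 5 h, then received compounds for 48 h; metabolically active cells were measured by CellTiter-Glo luminescence. Final concentrations spanned up to 46 µM (MIPE, 11-point) or 0.59 nM-46 µM (NPC, 8-point) in primary screens, 11-point in follow-ups.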

[7] = qHTS of pediatric cancer cell lines to identify multiple opportunities for drug repurposing: Primary screen for Saos-2 cells (AID 1347097); further: nearly all actives have a fitted effect of over 40% in size; further: potency means the concentration at half of the fitted maximal effect
Summary of the method: as §1

[8] = qHTS of pediatric cancer cell lines to identify multiple opportunities for drug repurposing: Primary screen for SK-N-SH cells (AID 1347098); further: nearly all actives have a fitted effect of over 65% in size; further: potency means the concentration at half of the fitted maximal effect
Summary of the method: as §2

[9] = qHTS of pediatric cancer cell lines to identify multiple opportunities for drug repurposing: Primary screen for NB1643 cells (AID 1347099); further: nearly all actives have a fitted effect of over 50% in size; further: potency means the concentration at half of the fitted maximal effect
Summary of the method: as §1

[10] = qHTS of pediatric cancer cell lines to identify multiple opportunities for drug repurposing: Primary screen for LAN-5 cells (AID 1347100); further: potency means the concentration at half of the fitted maximal effect
Summary of the method: as §2

Structure (SMILES)	Potency [1]	Potency [2]	Potency [3]	Potency [4]	Potency [5]	Potency [6]	Potency [7]	Potency [8]	Potency [9]	Potency [10]
CC(=O)CCCCn1c(=O)c2c(ncn2C)n(C)c1=O	inactive	inactive	inactive	inactive	inactive	inactive	inactive	inactive	inactive	inactive
OC[C@@H](O)[C@H](O)[C@H](O)[C@@H](O)CO	inactive	inactive	inactive	inactive	inactive	inactive	inactive	inactive	inactive	inactive
O=C(O)Cc1cccc2ccccc12	inactive	inactive	inactive	inactive	inactive	inactive	inactive	inactive	inactive	inactive
CO[C@H]1C=CO[C@@]2(C)Oc3c(C)c(O)c4c(O)c(c5c(c4c3C2=O)NC2(CCN(CC(C)C)CC2)N=5)=NC(=O)C(C)=CC=C[C@H](C)[C@H](O)[C@@H](C)[C@@H](O)[C@@H](C)[C@H](OC(C)=O)[C@H]1C	inactive	inactive	inactive	inactive	inactive	inactive	inactive	inactive	inactive	
CCn1cc(C(=O)O)c(=O)c2ccc(C)nc21	inactive	inactive	inactive	inactive	inactive	inactive	inactive	inactive	inactive	inactive
Cc1ccc(C(=O)Nc2cccc(C(F)(F)F)c2)cc1Nc1nc(-c2cccnc2)nc2c1cnn2C	7.43 µM (active)	9.35 µM (active)	9.35 µM (active)	24.3 µM (active)	8.33 µM (active)	inactive		inactive	7.43 µM (active)	13.2 µM (active)
CCC(=O)NC[C@H](Cc1ccc(OCCc2nc(-c3ccccc3)oc2C)cc1)NC(C)=CC(=O)c1ccc(C(F)(F)F)cc1	3.32 µM (active)	1.87 µM (active)	2.35 µM (active)	3.06 µM (active)	0.743 µM (active)		16.6 µM (active)		13.2 µM (active)	3.32 µM (active)
O=C(O)c1cc(-c2ccccc2)nc2ccccc12	inactive	inactive	49.1 µM (active)	inactive	inactive		inactive	inactive	inactive	inactive
CC(=O)N[C@@H](CS)C(=O)O	inactive	inactive	inactive	inactive	inactive		inactive	inactive	inactive	inactive
CC(C)n1nc(-c2ccc3oc(N)nc3c2)c2c(N)ncnc21	0.0019 µM (active)	0.0037 µM (active)	0.001 µM (active)	0.0043 µM (active)	0.0132 µM (active)		0.935 µM (active)	21.5 µM (active)		18.7 µM (active)
O=c1ccn([C@@H]2O[C@H](CO)[C@H](O)[C@H]2O)c(=O)[nH]1	inactive	inactive	inactive	inactive	inactive	inactive	inactive			inactive
CC=C(C)C(=O)O[C@H]1C(C)=C[C@]23C(=O)[C@@H](C=C(CO)[C@@H](O)[C@]12O)[C@H]1[C@@H](C[C@H]3C)C1(C)C	18.7 µM (active)	0.0148 µM (active)	4.69 µM (active)	24.3 µM (active)	14.8 µM (active)		0.296 µM (active)	inactive		
Cc1[nH]c(C=C2C(=O)Nc3ccc(S(=O)(=O)Cc4c(Cl)cccc4Cl)cc32)c(C)c1C(=O)N1CCC[C@H]1CN1CCCC1	0.0332 µM (active)	23.5 µM (active)	18.7 µM (active)	27.3 µM (active)	inactive		18.7 µM (active)			14.8 µM (active)
CO[C@H]1C=CC=C(C)C(=O)NC2=CC(=O)C(NCCN(C)C)=C(C[C@@H](C)C[C@H](OC)[C@@H](O)[C@@H](C)C=C(C)[C@@H]1OC(N)=O)C2=O	0.0526 µM (active)	0.0743 µM (active)	0.187 µM (active)	0.385 µM (active)	0.118 µM (active)		2.35 µM (active)	0.271 µM (active)	0.166 µM (active)	0.132 µM (active)
CC[C@@]1(O)C[C@H](O[C@H]2C[C@H](N(C)C)[C@H](O[C@H]3C[C@H](O)[C@H](O[C@H]4CCC(=O)[C@H](C)O4)[C@H](C)O3)[C@H](C)O2)c2c(cc3c(c2O)C(=O)c2c(O)cccc2C3=O)[C@@H]1C(=O)OC	0.372 µM (active)	4.69 µM (active)	18.7 µM (active)	0.385 µM (active)	0.526 µM (active)	inactive	16.6 µM (active)			2.35 µM (active)
Cc1ccc(C(C)(O)c2nc3ccccc3s2)c(C)c1 (stereo unspecified)	3.32 µM (active)	2.96 µM (active)	1.87 µM (active)	3.85 µM (active)	1.32 µM (active)	inactive				3.72 µM (active)
CC1(C)S[C@H]2[C@H](NC(=O)[C@@H](N)c3ccc(O)cc3)C(=O)N2[C@@H]1C(=O)O	16.6 µM (active)	0.935 µM (active)	0.743 µM (active)	6.85 µM (active)	16.6 µM (active)			24.1 µM (active)	1.18 µM (active)	3.72 µM (active)
